Bioassay records (PubChem BioAssay)
Pf growth 48h: P. falciparum growth inhibition at 48 hours (one generation); P. falciparum luciferase growth in erythrocytes, 48 h; Potency, µM (titrated, usually from 28.7 µM), for inactives: at the top dose activity change, negative = inhibition, most hits filed as inhibitors; 310,000 tested, 5.9% active; AID 504832; note: potency is the fitted concentration of half-maximal effect; % is set by controls: 0 for no effect and ±100 for the full control effect
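Luminescence readout; reporter = integrated firefly luciferase in P. falciparum. RBC culture at 2% hematocrit, 0.1% parasitemia final, 37 C/5% CO2; decreased signal taken as growth inhibition.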
CHX counter: counter-screen for Shiga toxin inhibitors: cycloheximide protein synthesis inhibition. cell reporter, cycloheximide protein synthesis inhibition counterscreen. 300,000 tested, 12% active. max response, %; in the data active = max response mostly above about 13%, no sharp cut-off; inactive = mostly below about 14%; note: read at 38.3 µM for the half of the compounds with a filed dose; 0% is about no effect
Pf growth 96h: inhibits malaria parasite growth, 96 h | P. falciparum luciferase reporter growth, 96 h | Potency, µM (series often up to 28.7 µM), without a hit: top-dose activity change, negative = inhibition, hits mostly inhibitors | 320,000 tested, 6.9% active; note: potency is the fitted concentration of half-maximal effect; % is set by controls: 0 for no effect and ±100 for the full control effect
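Luminescence readout: decreased luciferase signal marks inhibited growth of reporter-expressing P. falciparum in infected red cells (2% hematocrit, 0.05% parasitemia final), exposed to compound two generations (96 h, 37 C, 5% CO2).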
HCMV inh: human cytomegalovirus inhibition; AID 1259415; HFF cells, HCMV-luciferase reporter, 72 h; stronger effect = lower value; activity change, negative = inhibition, % at 57.5 µM; 410,000 tested, 4.5% active; in the data active = activity change below about -60%; inconclusive = no clear call, values can overlap the other calls; inactive = above about -39%; note: % is set by controls: 0 for no effect and ±100 for the full control effect
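Screen run at 2 compound doses on HFFs infected with reporter HCMV, MOI 1 PFU/cell. Luciferase activity from cell lysates at 72 h post infection gave inhibition relative to buffer-only and Salinomycin wells.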
Shiga inhibitor: Shiga toxin inhibition; Vero cells, Shiga toxin protein synthesis inhibition reporter; inhibition, % at 38.7 µM; 290,000 tested, 9.2% active; AID 2315; in the data active = inhibition mostly above about 28%, no sharp cut-off; inactive = mostly below about 43%; note: 0% is about no effect
Starred values were filed as active, the others as inactive; ? = inconclusive; . = not tested or not shown; + = active, no number; ! = not active in a repeat; [ ] = another dose, or the depositor's remark. A selection: hits, their analogues and other compounds. The true share with any hit is near 20%. Unless noted, calls come from the whole dose curve; as a rule, active = well fitted inhibition curve with a large enough effect; inconclusive = small, poorly fitted or top-dose-only effect, or another doubt; inactive = no such curve, though single readings can be large or run the other way.

SMILES	Pf growth 48h	CHX counter	Pf growth 96h	HCMV inh	Shiga inhibitor
Cc1cc(C)c(NC(=O)CNC(=O)Cc2sc(C)nc2-c2ccc(F)cc2)c(C)c1	13µM*	.	?	-4	.
CCOC(=O)c1c(CN(CC)CC)oc2ccc(OC)cc12	?	-1	15µM*	7	-1
CC(C(O)c1ccc(O)cc1)N1CCC(Cc2ccccc2)CC1 (centres undefined)	2.1µM*	-4	?	?	-9
CCOC(=O)N1CCN(C(=O)c2c(-c3c(Cl)cccc3Cl)noc2C)CC1	-5%	2	2%	28	-6
Cc1ccc(-c2nnn(CC(=O)N3CCCCC3)n2)cc1	0%	19*	8%	15	.
COc1cccc(S(=O)(=O)NCc2ccc(C(=O)N3CCN(c4ccccc4OC)CC3)cc2)c1	7.4µM*	-2	?	-9	-3
Cc1ccc(NC(=O)Nc2csc3c2CCCC3)c(C)c1	.	.	.	-29	.
Oc1c(Cl)cc(Cl)cc1C=Nc1ccc2c(c1)OCCO2	5%	68*	55%	46	117*
COc1ccc(NC(=O)C(C)NS(=O)(=O)c2ccccc2)cc1Cl (centres undefined)	-5%	1	.	-4	-5
COc1ccc(-c2oc3cc(OC)c(O)c(OC)c3c(=O)c2OC)cc1O	?	1	10µM*	-37	-14
CCOc1ccc(C(=O)NC(=S)NCc2cccnc2)cc1	30%	12	10µM*	-16	17
O=C(c1ccc2c(c1)N(Cc1ccc(F)cc1)C(=O)c1ccccc1S2(=O)=O)N1CCC(Cc2ccccc2)CC1	.	.	.	-64*	.
CC[n+]1c(/C=C2/C=C(C)CC(C)(C)C2)sc2ccc(OC)cc21	0.37µM*	17	36%	-87*	43
COc1ccc(CCC(=O)Nc2nc3ccccc3[nH]2)cc1	.	19*	130%	32	42
Cc1ccc(C)c(N2CCN(C(=O)CN3C(=O)CSc4c3c(C)nn4-c3ccccc3)CC2)c1	.	.	.	-9	.
CN(C)S(=O)(=O)c1cccc(N=C2NN=C(c3ccccc3)CS2)c1	13µM*	2	2.3µM*	?	1
COc1cccc(-c2noc(CCC(=O)NC3CCCC3)n2)c1	27%	19	-10%	-39	5
COc1ccc(CCc2nc(C)ccc2O)cc1	?	37*	38%	-20	+!
CCOC(=O)c1sc(NC(=O)/C=C/c2cnn(CC)c2C)c(C(=O)OCC)c1C	?	-4	8.3µM*	-1	-1
O=S(=O)(c1ccc(F)cc1)N1CCN(c2nc(-c3cccnc3)nc3ccccc23)CC1	9.3µM*	.	10µM*	2	.
COc1ccc(-c2cc(C(=O)N3CCCCC3)c3ccccc3n2)cc1	5%	.	-84%	-6	.
CCN(CC)CCNC(=O)c1cc2cc3ccc(OC)cc3nc2o1	-1%[0.00184 µM]	-4	1%	-3	-7
Cc1ccc2c(c1)c(C)c(C)n2CC(O)CN1CCOCC1 (centres undefined)	12µM*	-4	36%	-25	-3
COc1cc2[nH]c(C(=O)N3CCC(Cc4ccccc4)CC3)cc2c(OC)c1OC	3.3µM*	-1	3.7µM*	127	-2
CCOC(=O)/C(C#N)=C/N=c1ccc(C)cn1C	89%	51*	106%	-33	68*
SMILES	Pf growth 48h	CHX counter	Pf growth 96h	HCMV inh	Shiga inhibitor
CCOC(=O)c1c(N)sc(C(=O)OC)c1C	42%	17	50%	-16	40
COc1ccccc1Cc1c(C(C)(C)C)nc2ccc(C)cn12	.	.	.	26	.
CC(=O)Oc1ccc2nc(/C=C/c3ccccc3)oc(=O)c2c1	21%	-3	?	-12	.
O=C(O)COc1ccc2c(c1)O/C(=C\c1cccs1)C2=O	11%	-1	19%	-36	5
COc1ccc([C@H]2CC(=O)C=C(c3ccc(C)c(F)c3)C2)cc1	17%	.	35%	-4	.
CC(=O)NCCc1ccc(S(=O)(=O)N2CCOCC2)cc1	14%	-2	.	1	18
NS(=O)(=O)c1ccc(N=Nc2ccc(O)c3ncccc23)cc1	2.6µM*	5	?	-97*	-9
COc1ccc(CN2CCN(C(=O)CC(C)C)CC2)cc1	-4%	-2	-16%	-5	-4
Cc1nc(NC2=NCN(Cc3ccco3)CN2)nc2ccccc12	-20%	-1	1.9µM*	.	-15
CCCCCCCCC/C(=N\O)c1ccccn1	?	24*	?	-15	83*
COc1ccc(-c2nc3ccccn3c2C=O)cc1	219%	45*	55%	54	70*
O=C(Cc1ccccc1[N+](=O)[O-])N1CCc2ccccc2C1	0%	15*	1.2µM*	-7	51
COC(=O)Cc1ccc(NC(=S)Nc2cccc(C)n2)cc1	8%	16*	?	?	40
COc1ccc(OC)c(NC(=O)c2c(C)oc3ncnc(N4CCOCC4)c23)c1	.	.	.	27	.
COc1ccc(S(=O)(=O)N(C)C[C@H]2OCc3cn(nn3)CCCC(=O)N([C@H](C)CO)C[C@@H]2C)cc1	.	.	.	4	.
O=C(c1nc2ccc(Cl)cn2c1CN1CCC[C@H]1CO)N1CCCCCCC1	?	-3	41%	16	-4
Cc1ccc(NC(=O)Cc2ccc(-n3c(C)nc4cccnc43)cc2)cc1C	.	.	.	+	.
O=C(CO/N=C/c1ccc(OC(F)F)cc1)NCc1cccs1	0%	1	-4%	-39	-3
Cc1sc(N)c(C(=O)c2ccccc2)c1C	-14%	-3	?	-23	-8
CC(=O)Nc1ccc(S(=O)(=O)N2CCNC(=O)C2)cc1	.	.	.	25	.
Cc1ccc(-c2ccnc3cc(C)nn23)cc1	18%[0.00184 µM]	-3	40%	?	28
Cc1cc(NC(=O)c2ccco2)ncc1NC(=O)Cc1ccccc1	79%	19*	8.3µM*	54	70
CC(Oc1ccccc1)C(=O)Nc1ccc(S(=O)(=O)N2CCCC2)cc1 (centres undefined)	?	3	23%	-39	-8
COC(=O)[C@]12CCCCC=C1N(Cc1ccc(Cl)cc1Cl)C(=O)[C@H](CC(=O)NCc1ccc(OC)c(OC)c1)C2	.	.	.	-70*	.
COc1ccc2nc(C)cc(SCC(=O)N/N=C/c3ccco3)c2c1	2%	1	94%	-26	19
SMILES	Pf growth 48h	CHX counter	Pf growth 96h	HCMV inh	Shiga inhibitor
NNC(=O)CCn1nnc2ccccc21	20%	-2	57%	4	-5
COc1ccc(Cc2c(-c3ccc(C#N)cc3)nc3c(Cl)cc(C(F)(F)F)cn23)c(C)c1	.	.	.	-13	.
O=C(NCc1cccnc1)c1cc(C2CCCCN2S(=O)(=O)c2ccc(F)cc2F)on1 (centres undefined)	.	.	.	-12	.
CCOc1cccc(C(=O)Nc2cccc(-c3nnc(-c4ccccc4)o3)c2)c1	.	29	31%	?	15
O=C(NCc1cccs1)c1nn2cccnc2c1Cl	?	22*	.	41	56
c1ccc2c(c1)[nH]c1c(N3CCSCC3)ncnc12	0%	-1	8%	-32	11
